SIRT5 block – SIRT5 desuccinylase inhibitors, primary screen, biochemical, fluorescence imaging, single point, set 5 | Purified SirT5, succinyl-peptide AMC, trypsin-coupled fluorescence | 330,000 tested, 1.1% active | AID 652115, 2013 | inhibition, % at 15 µM; in the data active = inhibition above about 15%
NSD2 HMT inh – NSD2 histone methyltransferase inhibitors, primary screen, biochemical, AlphaScreen, single concentration, set 2. inhibition, % at 12.5 µM. Histone-lysine N-methyltransferase NSD2 (Homo sapiens), O96028. NSD2 peptide methylation, 120 min. 310,000 tested, 0.54% active; in the data active = inhibition above about 50%
UBC9 SUMO inh – inhibitors of in vitro SUMOylation cascade, primary screen, biochemical, HTRF, uHTS. SUMO-conjugating enzyme UBC9 (Homo sapiens), P63279. inhibition, % at 35 µM. HTRF SUMOylation assay, SAE1/SAE2 + UBC9. AID 2006, 2009. 290,000 tested, 0.36% active; in the data active = inhibition above about 50%, passing the limit was not always enough
CASP6 VEID inh – human caspase-6 inhibitors, primary screen, biochemical, VEID-R110 fluorescence, single point, set 2; purified caspase-6, Z-VEID-R110 cleavage fluorescence; AID 686996, 2013; inhibition, % at 12.5 µM; 350,000 tested, 0.53% active;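 active = mean inhibition across replicates at least about 35%, with every replicate also reaching that limit, limit read from the data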;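 note: 0% = median of neutral control wells and 100% = no fluorescence left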
Alpha artifact – AlphaScreen signal interference with preloaded methylated product, dose response, artefact control for NSD2 inhibitor project, biochemical, cherry-picked samples | shares compounds with NSD2 HMT inh | AlphaScreen artifact counterscreen, preloaded methylated H4 peptide | AC35, µM (highest dose often 10 µM), inactives show at the highest dose activity change, negative = signal loss | 1,500 tested, 9.4% active; call rule not given here
Active calls of the source: *; · = not tested or not shown. Most compounds without a hit are left out; they make up all but 1.6% or so of the library.

SMILES	SIRT5 block	NSD2 HMT inh	UBC9 SUMO inh	CASP6 VEID inh	Alpha artifact
CC(=O)N1[C@@H]2Cn3c(ccc(-c4ccccc4)c3=O)[C@H]1[C@@H](C(=O)NCCCN1CCOCC1)[C@@H]2CO	-38.9	·	·	-1.0	·
Cc1ccc2cccc(OCc3ccc(Br)cc3)c2n1	-2.1	50.8*	14.4	0.9	-5.6%
CC(C)(C)C(=O)NC1CC2CCCC(C1)N2C(=O)Nc1ccc(Cl)cc1 (stereo unspecified)	4.0	56.0*	14.6	-4.8	4.9%
CN(C)c1ccc(C=c2c3ccccc3n3c2c2c([n+]3C)CCCC2)cc1	-1.8	71.3*	·	·	4.45µM*
CCN(CC)CCNc1nc(SC)nc2sc3c(c12)CCN(C)C3	-9.6	62.1*	17.4	-62.0	-7.2%
COCCCNC(=O)c1ccc2c3c(onc13)-c1ccccc1C2=O	·	53.3*	7.7	·	-14.4%
C[C@@H]1CN([C@@H](C)CO)C(=O)c2cccc(NC(=O)c3ccc(-c4nccs4)cc3)c2O[C@H]1CN(C)S(C)(=O)=O	-1.7	·	·	-4.8	·
O=C(CC(=O)Nc1ccc(Cl)cc1)N/N=C\c1cccc(F)c1	-1.1	112.6*	-10.4	-0.7	2.1%
COCC(=O)Nc1ccc2c(c1)OC[C@H](C)N(C(=O)c1ccccc1F)C[C@@H](C)[C@H](OC)CN(C)C2=O	2.4	·	·	0.4	·
O=C(c1coc(=O)c(Br)c1)N1CCOCC1	·	140.6*	2.7	·	-7.9%
COC(=O)N1C(=O)[C@@](c2ccsc2)(C(C)C)N1C(=O)OC	·	-3.6	·	·	·
CCOC(=O)C1(C)CCCN1C(=O)c1cccc(F)c1 (stereo unspecified)	-2.7	58.5*	·	-3.5	1.1%
O=C1NC(=O)/C(=C/c2ccco2)N1	·	·	·	0.2	·
O=S(=O)(c1ccc2ccccc2c1)N1CCCCCC1	-2.7	-20.9	4.3	-1.7	·
CCNC(=O)C1CCCN(C(=O)c2ccccc2OC(F)(F)F)CC1 (stereo unspecified)	-0.5	60.3*	·	-0.7	-3.3%
O=C(NCC1CCCCC1)c1ccc([N+](=O)[O-])cc1	·	-1.1	11.0	-6.1	·
CO[C@H]1CN(C)C(=O)c2cc(NS(=O)(=O)c3ccccc3C)ccc2OC[C@@H](C)N(C)C[C@@H]1C	-1.9	·	·	2.7	·
COc1ccc(CCNC(=O)C2CCN(C(=O)c3ccccc3C)CC2)cc1	-2.1	50.8*	10.0	1.3	-2.0%
CC1CN(Cc2cc(=O)n3ccsc3n2)CC(C)O1 (stereo unspecified)	·	62.3*	-21.2	·	1.1%
O=C(OCc1cnc(Cl)s1)c1cccs1	-3.5	52.2*	10.4	-1.0	2.5%
CNc1ccc(Br)cc(C(=O)/C=C/c2ccc(OC)cc2)c1=O	·	66.2*	26.0	·	-11.0%
O=C(O)c1cccc(-n2cccc2/C=C\[N+](=O)[O-])c1	3.9	68.7*	36.5	·	-2.5%
O=[N+]([O-])c1cc2ncccc2c2ncccc12	-3.9	56.1*	·	-0.1	-6.3%
O=C(CCc1nnc(-c2ccsc2)o1)NCc1ccccc1OC(F)(F)F	4.5	-3.2	9.9	-3.4	·
N=C1/C(=C\c2ccc(Br)o2)C(=O)N=C2SC(CC(=O)N3CCCCC3)=NN12	20.6*	66.7*	15.5	-1.3	-4.5%
SMILES	SIRT5 block	NSD2 HMT inh	UBC9 SUMO inh	CASP6 VEID inh	Alpha artifact
O=C(NCC[C@@H]1CC[C@H](NS(=O)(=O)c2ccc(Cl)cc2)[C@@H](CO)O1)Nc1ccc(F)cc1	-1.7	·	·	-0.4	·
O=C(O)CN1C(=O)/C(=C\c2cccc(OCc3ccc(F)cc3)c2)SC1=S	1.5	54.4*	26.3	·	-12.2%
Cc1ccc(Cl)cc1NC(=O)C[n+]1ccc(Cc2ccc([N+](=O)[O-])cc2)cc1	0.2	84.1*	2.4	8.4	-10.5%
CCN(CC)C(=O)C1CCCN(Cc2ccc(OC)c(C)c2C)C1 (stereo unspecified)	-6.2	52.8*	6.9	0.0	-5.0%
O=C(O)COc1ccccc1/C=N/NC(=O)CSc1nnc(SCc2ccc(Cl)cc2)s1	-3.3	2.7	9.2	23.4	·
Cc1c(C(=O)NC(C)C)oc2c1-c1[nH]ncc1CC2	·	54.7*	12.6	·	-4.6%
CCc1ccccc1NC(=O)CSc1nc2n[nH]c(C)c2c(=N)n1-c1cccc(OC)c1	-2.7	57.5*	-28.0	-8.8	-4.3%
C[C@H]1CN([C@@H](C)CO)C(=O)Cc2cc(NC(=O)Nc3ccc(F)cc3)ccc2O[C@H]1CN(C)Cc1ccc(Oc2ccccc2)cc1	-3.2	·	·	-1.6	·
COCCNC(=O)[C@H]1[C@H](CO)[C@H]2Cn3c(ccc(-c4ccc(F)cc4)c3=O)[C@@H]1N2C	-7.6	·	·	4.6	·
O=C(CCc1nnc(-c2ccccc2)o1)NCc1cc(F)ccc1F	-2.7	50.5*	1.6	-2.0	5.8%
O=C(CCCN1C(=O)/C(=C\c2ccco2)SC1=S)Nc1ccc2ccccc2c1	14.2	0.5	21.6	8.2	·
Cc1cc2c(N)cccc2nn1	·	98.8*	76.6	·	-6.5%
O=C(/C=C/c1ccco1)Nc1ccccc1C(=O)O	5.6	73.3*	20.6	·	-2.2%
COc1cccc(S(=O)(=O)N2C[C@@H]3N[C@H](C2)C3c2ccc(/C=C/c3ccccc3)cc2)c1 (stereo partly specified)	2.4	·	·	2.3	·
CC1=CS(=O)(=O)CC1Sc1ncn[nH]1 (stereo unspecified)	·	143.5*	-26.8	·	-5.2%
COc1ccccc1NC(=O)N[C@H]1CC[C@@H](CC(=O)N[C@@H](C)c2ccccc2)O[C@@H]1CO	1.2	·	·	7.3	·
COC1(OC)N=C(N)C2(C#N)C(c3ccc(C)cc3)C12C#N (stereo unspecified)	·	1.5	-31.8	·	·
CCNC(=O)C[C@H]1C=C[C@H](NC(=O)NC2CCCCC2)[C@@H](CO)O1	4.9	·	·	0.7	·
CC(=O)N1CCCCN2[C@H](C1)[C@@H](c1ccc(C#Cc3ccccc3F)cc1)[C@@H]2CO	0.2	·	·	2.7	·
O=C(O)c1cccc(-n2cccc2/C=N/O)c1	·	52.5*	9.2	·	-9.9%
CCN1C(=O)/C(=C\c2ccc(-c3ccc([N+](=O)[O-])cc3OC)o2)SC1=Nc1cccc(C(=O)O)c1	9.1	60.5*	29.2	25.6	-6.5%
COC(=O)c1ccccc1NC(=O)CN(c1cc(OC)ccc1OC)S(C)(=O)=O	·	-2.2	-1.3	·	·
Cc1cnc(C2OCCO2)c2cccc(N)c12	-2.6	156.0*	·	59.8*	0.3%
O=C(N[C@H]1CC[C@@H](CC(=O)N2CCN(c3ccccc3)CC2)O[C@@H]1CO)c1ccccc1	5.0	·	·	-6.8	·
CN(CCc1ccccc1)C1CCCN(S(=O)(=O)N(C)C)C1 (stereo unspecified)	1.4	53.2*	1.7	3.6	-0.5%
COc1ccc2c3c([nH]c2c1)[C@H](CO)N(Cc1ccncc1)CC31CCN(C(=O)CN(C)C)CC1	-7.3	·	·	-17.0	·
O=C(O)COc1ccc(/C=C/C(=O)c2ccc3ccccc3c2)cc1	·	87.6*	12.1	·	-4.7%
O=c1c2cnn(-c3ccccc3)c2nc(-c2ccco2)n1-c1ccccc1	·	115.4*	9.1	·	-4.3%

Screening data from PubChem BioAssay.
